Bioassay records: PubChem BioAssay, several laboratories
A selection: hits, their analogues and other compounds. The true share with any hit is near 3.3%.
BoNT F protease – inhibitors of Botulinum neurotoxin F light chain protease. Multiplex microsphere protease cleavage assay, flow cytometry. inhibition, % at 10 µM. 360,000 tested, 0.22% active. AID 588497; in the data active = inhibition above about 35%, passing the limit was not always enough; inconclusive = no clear call, values can overlap the other calls; note: plate controls were buffer without enzyme for full effect and enzyme alone for no effect
Anthrax LF inh2 – blocks Bacillus anthracis lethal factor protease | P15917 | multiplex microsphere protease cleavage assay, LF | inhibition, % at 10 µM | 360,000 tested, 0.12% active | AID 588501; note: plate controls were buffer without enzyme for full effect and enzyme alone for no effect
BoNT A protease – blocks Botulinum neurotoxin A light chain protease; multiplex microsphere protease substrate cleavage, flow cytometry; inhibition, % at 10 µM; 360,000 tested, 0.17% active; AID 588499; note: plate controls were buffer without enzyme for full effect and enzyme alone for no effect
Bead autofluor – flagged as autofluorescent in microsphere protease counterscreen; compound autofluorescence counterscreen, microsphere flow cytometry; hits give high values; fluorescence intensity (test concentration not listed); 360,000 tested, 3.1% active; in the data active = fluorescence intensity above about 16000; inconclusive = no clear call, values can overlap the other calls
MazEF act – activators of E. coli MazEF toxin-antitoxin RNase; activation, % at 20 µM; 350,000 tested, 0.32% active; FAM/BHQ RNA-DNA oligo cleavage fluorescence, 5 h; P0AE70; in the data active = activation above about 50%
Target sequence (P0AE70 whole entry, looked up): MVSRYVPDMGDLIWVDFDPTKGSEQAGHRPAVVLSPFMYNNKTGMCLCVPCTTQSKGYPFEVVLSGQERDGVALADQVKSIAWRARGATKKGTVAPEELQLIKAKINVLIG
SSB-PriA inh – K. pneumoniae PriA-SSBct interaction inhibition; AlphaScreen SSBct-PriA binding, biotinylated peptide; 430,000 tested, 0.6% active; inhibition, % at 33 µM; AID 1272365; in the data active = inhibition mostly above about 37%, no sharp cut-off; inactive = mostly below about 20%;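 note: plate controls were negative control peptide for no effect and reference peptide for full effect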
* hit, by the source's call; u = inconclusive; x = not tested or not shown; + = active, no number. Cut-off read from the data, not from the text of the source, unless noted: active = inhibition above about 30%; inconclusive = no clear call, values can overlap the other calls; inactive = below that.

SMILES	BoNT F protease	Anthrax LF inh2	BoNT A protease	Bead autofluor	MazEF act	SSB-PriA inh
COc1ccc(-c2nnc(NC(=O)C3CCCN(S(C)(=O)=O)C3)o2)cc1OC (centres undefined)	x	x	x	x	x	5
CCc1ccccc1NC(=O)CSc1nnc(-c2ccccn2)n1Cc1ccco1	x	x	x	x	x	54*
COc1ccc(CNC(=O)NC[C@H](O)c2ccc(SC)cc2)cc1	x	x	x	x	x	-5
Cc1cccc(-n2c(CNC(=O)COc3ccccc3)nnc2SCC(=O)N2CCc3ccccc32)c1C	x	x	x	x	x	-12
Cc1oc(C)c(C(=O)O)c1COc1ccc(C(=O)O)cc1	11	4	0	4816	-4	-6
COc1cc(/C=C2/SC(=S)N(CC(=O)Nc3nc4ccccc4s3)C2=O)cc(OC)c1OC	34	42*	40*	5455	-34	25
Cc1ccc(C2CN(C)C3(C(=O)Nc4ccccc43)C23COc2ccccc2C3=O)cc1 (centres undefined)	-2	-3	0	4429	3	0
OCCSc1c(F)c(SCCO)c(SCCO)c(F)c1SCCO	2	0	0	23508*	1	-28
COc1ccc(C2C3=C(N=C4SCC(=O)N42)c2ccccc2CC3)cc1OC (centres undefined)	-7	-1	-4	24021*	-2	13
CCOc1ccc(-n2c(O)c(/C=C3\C=Nc4ccccc43)c(=O)[nH]c2=O)cc1	21	-9	3	4684	120*	x
CCCOc1cccc(C2C(C(=O)c3ccco3)=C(O)C(=O)N2c2nnc(C)s2)c1 (centres undefined)	6	-1	0	6092	-38	-3
CCCCOC(=O)CCn1[nH]c(=O)c2ccccc2c1=O	0	-2	-1	22758*	4	-15
COc1ccccc1-c1nc(SCC(=O)NC(C)C)c2c(=O)n(C)c(=O)n(C)c2n1	x	x	x	x	x	1
CC(NC(=O)CSc1nc2ccccc2c(=O)[nH]1)c1ccccc1 (centres undefined)	4	2	0	2742	10	-9
CCC(CO)Oc1cc(NCc2ccc(Cl)cc2Cl)c2ncn(C(C)C)c2c1 (centres undefined)	-5	-14	-1	3008	-5	39*
O=C(Nc1ccc(F)cc1)c1cccnc1N1CCCCC1	-5	1	-4	21821*	-2	-12
CC(O)c1cccc(N=Cc2ccc3ccccc3c2O)c1 (centres undefined)	u	42*	6	3851	-24	-4
O=C(/C=C/c1ccccc1)Nn1cnc2c(cnn2-c2cccc(Cl)c2)c1=O	x	x	x	x	x	3
O=C(c1ccc(CSCc2ccccc2F)o1)N1CCN(c2ccc(N3CCOCC3)nn2)CC1	-5	-4	0	4328	0	96*
CS(=O)(=O)N1N=C(c2cccs2)CC1c1ccccc1 (centres undefined)	2	10	0	4440	-10	-5
O=C(NC1CCCC1)c1cccc(-n2cnnn2)c1	x	x	x	x	x	0
COc1ccc(/C=N/N2CCN(Cc3ccc(C)cc3)CC2)cc1Br	43*	-6	-3	4367	-3	x
Cc1cc(C)n2nc(C)c(-c3ccc(Cl)cc3)c2n1	-22	-21	-2	3937	8	-40
Cc1ccc(CNCCC2=CCCCC2)cc1	-12	-6	u	16821*	9	8
Cn1nc(CNS(=O)(=O)c2ccc3c(c2)OCCO3)cc1C1CC1	x	x	x	x	x	-3
SMILES	BoNT F protease	Anthrax LF inh2	BoNT A protease	Bead autofluor	MazEF act	SSB-PriA inh
CCOC(=O)c1ccc(NC(=O)/C=C/c2ccc(OC(=O)c3ccccn3)cc2)cc1	x	x	x	x	x	-5
COc1cc(C(=O)Oc2ccc3c(c2)OCC3=O)cc(OC)c1OC	44*	2	1	4422	8	-1
CCC(C(=O)Nc1nc(-c2ccccn2)cs1)c1ccccc1 (centres undefined)	x	x	x	x	x	100*
Cc1cccn2c(=O)c(C=Nc3ccc(Cl)cc3)c(NCCO)nc12	-4	0	-2	21575*	-1	-9
Cc1c(C(=O)N2CCCc3ccccc32)oc2ccc(S(=O)(=O)N3CCOCC3)cc12	-6	-1	-2	16777*	-16	7
C(=NNc1nc2ccccc2[nH]1)c1c[nH]c2ccccc12	x	x	x	x	x	50*
CNC(=S)NNC(=O)c1cccn(Cc2ccc(Cl)c(Cl)c2)c1=O	-2	0	1	22977*	6	20
O=c1c2[nH]c3ccccc3c2nc(SCCC2OCCO2)n1-c1ccccc1F	x	x	x	x	x	12
CC(C)(C)NC(=O)CN(C(=O)C1(C)CC(=O)N=C2C=CC=CN21)C1CCCC1 (centres undefined)	-7	-4	-5	23762*	2	-6
O=C(Nc1cccc([N+](=O)[O-])c1)c1ccc2nc(N3C(=O)CCC3=O)sc2c1	-8	0	u	21930*	3	3
Cn1c(=O)cc(OCCCC(=O)Nc2cccnc2)c2ccccc21	-2	-2	-2	23694*	-10	-17
CCC(=O)Nc1cccc(NC(=O)CSc2nnnn2C)c1	-3	-5	-1	16778*	3	-10
C=CCn1c(SCC(=O)c2ccc(Cl)c(Cl)c2)nc2scc(-c3ccc(C)cc3)c2c1=O	x	x	x	x	x	-5
COc1cc(N=Nc2ccc(C)cc2S(N)(=O)=O)c(C)cc1N	2	-3	0	3034	7	48*
CCOc1ccc(N2CCNCC2)nn1	x	x	x	x	x	-15
COCCN(Cc1ccoc1)C(=O)Cc1ccsc1	x	x	x	x	x	-5
Cc1ncoc1C(=O)Nc1ccccc1-c1ccccc1	0	1	0	23728*	3	-16
O=C(O)Cc1nc(-c2ccccn2)n[nH]1	x	x	x	x	x	30
Cc1cc(Cl)c(S(=O)(=O)N2CCCC2)cc1OCC(=O)NC1CCCCC1	0	0	u	20066*	-3	-14
CCNC(=O)c1sc(-c2ccccc2)nc1C	-4	1	u	21235*	-2	-5
COc1ccc(-n2cnc3cc(NCc4cccs4)ccc32)cc1	-15	-5	1	3601	-2	32
Cc1cc(C)cc(C(=O)Nc2nc(-c3ccccn3)cs2)c1	x	x	x	x	x	92*
Cc1ccnc(NS(=O)(=O)c2ccc(N=CC3=C(O)CC(C)(C)CC3=O)cc2)n1	2	-1	u	22067*	-11	-16
CC(C)n1c(CN)nc2ccccc21	x	x	x	x	x	-16
c1ccc(Cc2nnc3sc(-c4cccs4)nn23)cc1	7	3	1	7931	0	-14
COc1cccc(-n2nnc3c(=O)n(Cc4ccc(F)cc4)cnc32)c1	-3	-4	0	10802	-13	-29
O=C(CSc1ccncc1)NC1CCN(c2ccccn2)C1 (centres undefined)	x	x	x	x	x	-1
